# Publication PMC7862700, “An all-to-all approach to the identification of sequence-specific readers for epigenetic DNA modifications on cytosine”
# Legend:
# Assay in all cases: DAPPL (digital affinity profiling via proximity ligation, sequencing); 10 mM Tris-HCl pH 7.5, 50 mM NaCl, 1 mM DTT, 4% glycerol, room temperature, 30 min; GST-TFs on glutathione beads, 16-mer random dsDNA library, 0.1% formaldehyde crosslink after washing; high values mean tight binding
# Conditions in all cases: protein: recombinant; tags: N-terminal GST; dsDNA, one strand shown
# ERF = biological target: T1, ERF (Homo sapiens, UniProt P50548 1-548)
# T1 sequence: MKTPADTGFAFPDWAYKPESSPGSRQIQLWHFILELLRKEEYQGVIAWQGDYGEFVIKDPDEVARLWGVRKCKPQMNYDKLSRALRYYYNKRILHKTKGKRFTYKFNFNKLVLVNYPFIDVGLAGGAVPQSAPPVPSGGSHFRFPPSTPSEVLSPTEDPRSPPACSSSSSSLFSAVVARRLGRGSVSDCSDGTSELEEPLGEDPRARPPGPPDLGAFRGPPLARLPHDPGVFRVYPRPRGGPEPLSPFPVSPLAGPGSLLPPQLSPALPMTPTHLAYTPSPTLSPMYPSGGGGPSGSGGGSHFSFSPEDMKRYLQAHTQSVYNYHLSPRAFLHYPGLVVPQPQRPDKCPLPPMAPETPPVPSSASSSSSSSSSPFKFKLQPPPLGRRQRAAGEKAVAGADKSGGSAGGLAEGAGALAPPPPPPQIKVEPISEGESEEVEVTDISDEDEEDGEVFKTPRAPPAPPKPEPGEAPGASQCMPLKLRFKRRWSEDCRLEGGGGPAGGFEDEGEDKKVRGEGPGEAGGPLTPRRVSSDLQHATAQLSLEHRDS
# Procedure, shortened: (§1)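 GST fusions of human transcription factors were expressed in yeast and captured with glutathione beads. Once given DNA barcodes and pooled alongside a tag-only sample, they were incubated for 30 min at room temperature with 200 nmole of a random double-stranded 16-mer DNA library in Tris/NaCl/DTT/glycerol buffer, then washed, crosslinked (0.1% formaldehyde), proximity-ligated, PCR-amplified and sequenced on an Illumina NextSeq500. The binding signal of each hexamer is its read frequency for a factor divided by its frequency for the tag-only sample.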
# ETV3L = biological target: T2, ETV3L (Homo sapiens, UniProt Q6ZN32 1-361)
# T2 sequence: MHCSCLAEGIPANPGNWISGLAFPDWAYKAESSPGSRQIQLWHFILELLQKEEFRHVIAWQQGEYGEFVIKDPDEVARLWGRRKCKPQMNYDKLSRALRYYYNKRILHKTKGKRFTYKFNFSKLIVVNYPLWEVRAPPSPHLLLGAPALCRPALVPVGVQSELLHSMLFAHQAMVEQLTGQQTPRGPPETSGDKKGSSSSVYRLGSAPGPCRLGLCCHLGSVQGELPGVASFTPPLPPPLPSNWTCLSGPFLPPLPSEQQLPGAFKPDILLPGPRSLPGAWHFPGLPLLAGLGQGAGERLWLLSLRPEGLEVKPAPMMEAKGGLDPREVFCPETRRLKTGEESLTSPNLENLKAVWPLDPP
# Procedure, shortened: as §1
# ETS2 = biological target: T3, ETS2 (Homo sapiens, UniProt P15036 1-469)
# T3 sequence: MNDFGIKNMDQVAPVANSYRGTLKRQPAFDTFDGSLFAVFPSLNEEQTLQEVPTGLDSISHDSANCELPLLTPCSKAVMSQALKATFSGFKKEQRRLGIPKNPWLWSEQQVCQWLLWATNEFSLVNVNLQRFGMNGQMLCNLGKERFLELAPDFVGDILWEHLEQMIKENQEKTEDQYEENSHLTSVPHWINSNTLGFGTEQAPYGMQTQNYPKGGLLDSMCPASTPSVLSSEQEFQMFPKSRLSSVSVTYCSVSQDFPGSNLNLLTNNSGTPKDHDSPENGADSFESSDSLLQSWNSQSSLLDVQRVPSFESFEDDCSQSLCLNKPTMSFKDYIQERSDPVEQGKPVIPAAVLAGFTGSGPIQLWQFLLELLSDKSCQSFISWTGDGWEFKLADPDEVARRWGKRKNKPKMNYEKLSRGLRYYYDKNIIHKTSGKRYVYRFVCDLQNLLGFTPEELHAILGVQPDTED
# Procedure, shortened: as §1
# SPDEF = biological target: T4, SPDEF (Homo sapiens, UniProt O95238 1-335)
# T4 sequence: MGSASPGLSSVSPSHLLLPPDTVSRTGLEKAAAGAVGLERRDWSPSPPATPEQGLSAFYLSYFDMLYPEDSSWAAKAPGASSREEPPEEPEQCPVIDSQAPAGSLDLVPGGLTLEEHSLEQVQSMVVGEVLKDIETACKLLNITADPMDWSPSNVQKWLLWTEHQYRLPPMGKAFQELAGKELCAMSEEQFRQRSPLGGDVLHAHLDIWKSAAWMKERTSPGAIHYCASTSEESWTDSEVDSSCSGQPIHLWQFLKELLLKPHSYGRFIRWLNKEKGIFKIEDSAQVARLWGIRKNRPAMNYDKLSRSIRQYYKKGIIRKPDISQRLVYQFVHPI
# Procedure, shortened: as §1
# ETV7 = biological target: T5, ETV7 (Homo sapiens, UniProt Q9Y603 1-341)
# T5 sequence: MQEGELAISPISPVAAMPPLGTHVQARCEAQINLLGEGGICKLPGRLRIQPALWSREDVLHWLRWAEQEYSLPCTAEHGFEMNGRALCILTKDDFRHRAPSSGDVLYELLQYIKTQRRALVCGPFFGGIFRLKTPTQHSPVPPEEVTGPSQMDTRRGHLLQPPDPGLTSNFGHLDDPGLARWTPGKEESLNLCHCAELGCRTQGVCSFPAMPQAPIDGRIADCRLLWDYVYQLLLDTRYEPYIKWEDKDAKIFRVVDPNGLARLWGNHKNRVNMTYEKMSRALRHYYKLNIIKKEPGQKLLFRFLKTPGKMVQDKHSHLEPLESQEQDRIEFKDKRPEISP
# Procedure, shortened: as §1
# ELF5 = biological target: T6, ELF5 (Homo sapiens, UniProt Q9UKW6-2 1-255)
# T6 sequence: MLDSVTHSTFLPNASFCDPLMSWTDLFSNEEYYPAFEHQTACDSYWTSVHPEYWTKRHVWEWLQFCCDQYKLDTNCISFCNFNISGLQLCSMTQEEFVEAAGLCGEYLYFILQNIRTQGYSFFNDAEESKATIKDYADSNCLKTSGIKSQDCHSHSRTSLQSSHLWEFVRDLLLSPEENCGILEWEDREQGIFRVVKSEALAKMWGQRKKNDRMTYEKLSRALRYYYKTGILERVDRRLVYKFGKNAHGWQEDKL
# Procedure, shortened: as §1
# ETV3 = biological target: T7, ETV3 (Homo sapiens, UniProt P41162-2 1-143)
# T7 sequence: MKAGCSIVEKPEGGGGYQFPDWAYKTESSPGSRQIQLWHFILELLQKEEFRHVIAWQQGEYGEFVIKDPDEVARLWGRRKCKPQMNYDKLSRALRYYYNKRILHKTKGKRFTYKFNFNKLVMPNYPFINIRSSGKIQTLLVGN
# Procedure, shortened: as §1
# ETV6 = ETV6 (Homo sapiens, UniProt P41212 1-452)
# Sequence of ETV6 (P41212 whole entry): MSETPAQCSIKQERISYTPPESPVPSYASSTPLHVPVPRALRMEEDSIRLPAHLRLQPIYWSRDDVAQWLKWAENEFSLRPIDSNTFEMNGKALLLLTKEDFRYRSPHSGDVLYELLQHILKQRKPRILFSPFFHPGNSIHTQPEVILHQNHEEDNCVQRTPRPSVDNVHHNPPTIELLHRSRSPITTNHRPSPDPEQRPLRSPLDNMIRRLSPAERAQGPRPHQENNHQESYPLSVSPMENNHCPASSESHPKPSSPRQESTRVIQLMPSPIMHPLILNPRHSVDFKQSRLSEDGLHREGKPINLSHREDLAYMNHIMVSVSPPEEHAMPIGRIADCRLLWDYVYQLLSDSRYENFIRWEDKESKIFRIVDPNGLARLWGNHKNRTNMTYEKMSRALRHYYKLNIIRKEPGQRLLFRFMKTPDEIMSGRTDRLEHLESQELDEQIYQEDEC
# Procedure, shortened: as §1
Sequence,binding signal (ERF),binding signal (ETV3L),binding signal (ETS2),binding signal (SPDEF),binding signal (ETV7),binding signal (ELF5),binding signal (ETV3),binding signal (ETV6)
CCTTAC,"1.32 fold enrichment (6-mer frequency, TF over GST control)","1.26 fold enrichment (6-mer frequency, TF over GST control)","1.3 fold enrichment (6-mer frequency, TF over GST control)","1.33 fold enrichment (6-mer frequency, TF over GST control)","1.36 fold enrichment (6-mer frequency, TF over GST control)","1.69 fold enrichment (6-mer frequency, TF over GST control)","1.31 fold enrichment (6-mer frequency, TF over GST control)","1.28 fold enrichment (6-mer frequency, TF over GST control)"
CTCCCA,"1.54 fold enrichment (6-mer frequency, TF over GST control)","1.29 fold enrichment (6-mer frequency, TF over GST control)","1.37 fold enrichment (6-mer frequency, TF over GST control)","1.42 fold enrichment (6-mer frequency, TF over GST control)","1.07 fold enrichment (6-mer frequency, TF over GST control)","1.41 fold enrichment (6-mer frequency, TF over GST control)","1.34 fold enrichment (6-mer frequency, TF over GST control)","1.46 fold enrichment (6-mer frequency, TF over GST control)"
TCTGCG,"1.07 fold enrichment (6-mer frequency, TF over GST control)","1.23 fold enrichment (6-mer frequency, TF over GST control)","1.17 fold enrichment (6-mer frequency, TF over GST control)","1.21 fold enrichment (6-mer frequency, TF over GST control)","1.09 fold enrichment (6-mer frequency, TF over GST control)","1.15 fold enrichment (6-mer frequency, TF over GST control)","1.16 fold enrichment (6-mer frequency, TF over GST control)","1.14 fold enrichment (6-mer frequency, TF over GST control)"
CTGTTT,"1.37 fold enrichment (6-mer frequency, TF over GST control)","1.49 fold enrichment (6-mer frequency, TF over GST control)","1.45 fold enrichment (6-mer frequency, TF over GST control)","1.42 fold enrichment (6-mer frequency, TF over GST control)","1.38 fold enrichment (6-mer frequency, TF over GST control)","1.62 fold enrichment (6-mer frequency, TF over GST control)","1.36 fold enrichment (6-mer frequency, TF over GST control)","1.49 fold enrichment (6-mer frequency, TF over GST control)"
TATTGT,"1.44 fold enrichment (6-mer frequency, TF over GST control)","1.32 fold enrichment (6-mer frequency, TF over GST control)","1.37 fold enrichment (6-mer frequency, TF over GST control)","1.3 fold enrichment (6-mer frequency, TF over GST control)","1.35 fold enrichment (6-mer frequency, TF over GST control)","1.23 fold enrichment (6-mer frequency, TF over GST control)","1.34 fold enrichment (6-mer frequency, TF over GST control)","1.33 fold enrichment (6-mer frequency, TF over GST control)"
TATGAT,"1.22 fold enrichment (6-mer frequency, TF over GST control)","1.18 fold enrichment (6-mer frequency, TF over GST control)","1.17 fold enrichment (6-mer frequency, TF over GST control)","1.23 fold enrichment (6-mer frequency, TF over GST control)","1.25 fold enrichment (6-mer frequency, TF over GST control)","1.26 fold enrichment (6-mer frequency, TF over GST control)","1.26 fold enrichment (6-mer frequency, TF over GST control)","1.17 fold enrichment (6-mer frequency, TF over GST control)"
TTGCGA,"1.29 fold enrichment (6-mer frequency, TF over GST control)","1.14 fold enrichment (6-mer frequency, TF over GST control)","1.14 fold enrichment (6-mer frequency, TF over GST control)","1.11 fold enrichment (6-mer frequency, TF over GST control)","1.14 fold enrichment (6-mer frequency, TF over GST control)","1.12 fold enrichment (6-mer frequency, TF over GST control)","1.08 fold enrichment (6-mer frequency, TF over GST control)","1.11 fold enrichment (6-mer frequency, TF over GST control)"
GCTTTG,"1.09 fold enrichment (6-mer frequency, TF over GST control)","1.19 fold enrichment (6-mer frequency, TF over GST control)","1.16 fold enrichment (6-mer frequency, TF over GST control)","1.12 fold enrichment (6-mer frequency, TF over GST control)","1.44 fold enrichment (6-mer frequency, TF over GST control)","1.13 fold enrichment (6-mer frequency, TF over GST control)","1.15 fold enrichment (6-mer frequency, TF over GST control)","1.24 fold enrichment (6-mer frequency, TF over GST control)"
TCGATC,"1.12 fold enrichment (6-mer frequency, TF over GST control)","1.2 fold enrichment (6-mer frequency, TF over GST control)","1.15 fold enrichment (6-mer frequency, TF over GST control)","1.09 fold enrichment (6-mer frequency, TF over GST control)","1.17 fold enrichment (6-mer frequency, TF over GST control)","1.11 fold enrichment (6-mer frequency, TF over GST control)","1.18 fold enrichment (6-mer frequency, TF over GST control)","1.11 fold enrichment (6-mer frequency, TF over GST control)"
GATGAT,"1.5 fold enrichment (6-mer frequency, TF over GST control)","1.31 fold enrichment (6-mer frequency, TF over GST control)","1.23 fold enrichment (6-mer frequency, TF over GST control)","1.32 fold enrichment (6-mer frequency, TF over GST control)","1.36 fold enrichment (6-mer frequency, TF over GST control)","1.24 fold enrichment (6-mer frequency, TF over GST control)","1.39 fold enrichment (6-mer frequency, TF over GST control)","1.3 fold enrichment (6-mer frequency, TF over GST control)"
AATAGC,"1.25 fold enrichment (6-mer frequency, TF over GST control)","1.03 fold enrichment (6-mer frequency, TF over GST control)","1.15 fold enrichment (6-mer frequency, TF over GST control)","1.1 fold enrichment (6-mer frequency, TF over GST control)","1.19 fold enrichment (6-mer frequency, TF over GST control)","1.16 fold enrichment (6-mer frequency, TF over GST control)","1.23 fold enrichment (6-mer frequency, TF over GST control)","1.1 fold enrichment (6-mer frequency, TF over GST control)"
TTATAT,"1.23 fold enrichment (6-mer frequency, TF over GST control)","1.37 fold enrichment (6-mer frequency, TF over GST control)","1.39 fold enrichment (6-mer frequency, TF over GST control)","1.4 fold enrichment (6-mer frequency, TF over GST control)","1.38 fold enrichment (6-mer frequency, TF over GST control)","1.28 fold enrichment (6-mer frequency, TF over GST control)","1.44 fold enrichment (6-mer frequency, TF over GST control)","1.36 fold enrichment (6-mer frequency, TF over GST control)"
TCACTG,"1.17 fold enrichment (6-mer frequency, TF over GST control)","1.4 fold enrichment (6-mer frequency, TF over GST control)","1.28 fold enrichment (6-mer frequency, TF over GST control)","1.16 fold enrichment (6-mer frequency, TF over GST control)","1.3 fold enrichment (6-mer frequency, TF over GST control)","1.17 fold enrichment (6-mer frequency, TF over GST control)","1.16 fold enrichment (6-mer frequency, TF over GST control)","1.2 fold enrichment (6-mer frequency, TF over GST control)"
AACAAT,"1.31 fold enrichment (6-mer frequency, TF over GST control)","1.26 fold enrichment (6-mer frequency, TF over GST control)","1.27 fold enrichment (6-mer frequency, TF over GST control)","1.2 fold enrichment (6-mer frequency, TF over GST control)","1.24 fold enrichment (6-mer frequency, TF over GST control)","1.36 fold enrichment (6-mer frequency, TF over GST control)","1.32 fold enrichment (6-mer frequency, TF over GST control)","1.31 fold enrichment (6-mer frequency, TF over GST control)"
ACTACT,"1.33 fold enrichment (6-mer frequency, TF over GST control)","1.37 fold enrichment (6-mer frequency, TF over GST control)","1.25 fold enrichment (6-mer frequency, TF over GST control)","1.15 fold enrichment (6-mer frequency, TF over GST control)","1.35 fold enrichment (6-mer frequency, TF over GST control)","1.34 fold enrichment (6-mer frequency, TF over GST control)","1.13 fold enrichment (6-mer frequency, TF over GST control)","1.27 fold enrichment (6-mer frequency, TF over GST control)"
